Shown are actives, neighbours in structure and some others; about 0.54% of the full set was active somewhere.
PKA kinase inh: PKA (human) kinase inhibition; P17612; PKA Kemptide phosphorylation, Kinase-Glo ATP luminescence; inhibition, % at 6 µM; actives 0.1% (n = 65,000); AID 524;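 active = inhibition above the screen-wide mean inhibition plus 3 SD, cut at about 21% in these data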
FXIa inh mix: blocks human factor XIa in pooled compound mixtures; purified FXIa, fluorogenic substrate; inhibition, % at 5 µM; actives 0.19% (n = 62,000); P03951; AID 680;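 note: each value is inhibition by a whole ten-compound pool holding the compound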
FXIIa inh mix: blocks human factor XIIa in pooled compound mixtures | P00748 | purified FXIIa, fluorogenic substrate | inhibition, % at 5 µM | actives 0.2% (n = 62,000) | AID 684
Target sequence (P00748 20-372 limits assumed): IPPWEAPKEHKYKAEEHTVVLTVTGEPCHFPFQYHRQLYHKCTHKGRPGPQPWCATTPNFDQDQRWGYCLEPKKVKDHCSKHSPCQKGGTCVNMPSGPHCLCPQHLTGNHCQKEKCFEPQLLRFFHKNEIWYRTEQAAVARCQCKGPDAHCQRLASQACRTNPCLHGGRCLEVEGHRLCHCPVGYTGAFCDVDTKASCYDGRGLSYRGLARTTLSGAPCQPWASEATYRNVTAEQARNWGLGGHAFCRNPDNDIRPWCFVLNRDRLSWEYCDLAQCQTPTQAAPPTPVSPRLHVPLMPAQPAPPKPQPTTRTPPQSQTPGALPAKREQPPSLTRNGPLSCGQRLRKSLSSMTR
Target sequence (P00748 373-615 limits assumed): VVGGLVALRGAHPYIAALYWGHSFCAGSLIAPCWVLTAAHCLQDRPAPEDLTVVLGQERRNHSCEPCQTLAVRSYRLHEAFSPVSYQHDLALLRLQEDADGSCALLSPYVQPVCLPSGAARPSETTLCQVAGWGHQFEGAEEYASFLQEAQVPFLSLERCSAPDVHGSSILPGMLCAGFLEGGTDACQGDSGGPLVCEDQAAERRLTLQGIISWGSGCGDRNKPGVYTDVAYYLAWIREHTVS
ROCK2 inh: blocks human Rho kinase 2 activity; actives 0.35% (n = 60,000); AID 604; O75116; inhibition, % at 6 µM; purified ROCK2, Kinase-Glo ATP depletion luminescence;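 active = inhibition above the screen-wide mean inhibition plus 3 SD, cut at about 18% in these data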
Numbers stand for hits; 0 = inactive; - = not tested or not shown. Cut-off read from the data, not from the text of the source, unless noted: active = inhibition above about 20% (passing the limit was not always enough); inactive = the rest.

SMILES	PKA kinase inh	FXIa inh mix	FXIIa inh mix	ROCK2 inh
O=C(COC(=O)C12CC3CC(CC(C3)C1)C2)N1CCN(S(=O)(=O)c2ccccc2)CC1	0	37.1	0	0
NC(=O)C1CCN(C(=O)CN2CCc3ccccc32)CC1	0	0	0	0
CCCOc1cccc(C2C(C(=O)c3ccc(C)o3)=C(O)C(=O)N2CCCN(C)C)c1 (configuration not stated)	0	-	-	0
CCOC(=O)N1CCN(Cc2nc3c(c(=O)[nH]c(=O)n3C)n2Cc2cc(C)ccc2C)CC1	0	0	0	0
O=C(O)CC(CNS(=O)(=O)c1ccccc1)c1ccccc1 (configuration not stated)	0	0	0	0
O=C(NCc1ccccn1)C1CCN(S(=O)(=O)c2ccccc2)CC1	0	0	0	-
CC12CCC(C(=O)NCC3CCCO3)(OC1=O)C2(C)C (configuration not stated)	0	42	0	0
Fc1ccc(-c2cc(C(F)(F)F)nc(N3CCCCC3)n2)cc1	0	0	21.5	-
C=C(C)c1cccc(C(C)(C)NC(=O)N2CCOCC2)c1	0	0	0	0
CC(=O)Nc1ccc(NS(=O)(=O)c2ccc(Cl)c(C(=O)O)c2)cc1	0	0	0	0
COc1ccc2[nH]c(=O)c(CN(Cc3cccs3)Cc3nnnn3C(C)(C)C)cc2c1	0	22	0	0
Cc1ccc(-n2ncc3c(=O)n(CC(=O)N4CCCc5ccccc54)cnc32)cc1C	0	0	0	0
Cc1ccc(NC(=O)CS(=O)(=O)c2c[nH]c3ccccc23)c(C)c1	0	0	0	-
NC(=O)CSCc1ccc(Br)cc1	0	0	0	0
O=S(=O)(Nc1ccccc1F)c1ccc2nsnc2c1	0	0	21	0
N#Cc1cc2c(nc1SCc1ccncc1)CCC2	0	0	0	57.5
CC(=O)OC1CSc2nc3ccccc3n2C1 (configuration not stated)	0	0	0	0
CCOc1ccc2nc3ccc4[nH]onc4c3c2c1	35	0	0	0
O=C(CC(NS(=O)(=O)c1ccc(Cl)cc1)c1ccco1)NCc1ccco1 (configuration not stated)	0	0	70	0
Brc1ccc2[nH]ncc2c1	0	0	0	30
O=C(COc1ccc(Cl)cc1)OCC(=O)N1CCCCCC1	0	27	0	0
CCOC(=O)CN1C(=O)C(CC)Oc2ccc(Cl)cc21 (configuration not stated)	0	0	0	-
O=C(O)c1cccc(NS(=O)(=O)c2ccc3nnn(O)c3c2)c1	0	0	37	-
Cc1ccccc1NS(=O)(=O)c1ccc(F)cc1	0	0	0	0
COc1ccc(C2C(C(=O)c3cccs3)=C(O)C(=O)N2c2nncs2)cc1 (configuration not stated)	0	43.2	0	-
SMILES	PKA kinase inh	FXIa inh mix	FXIIa inh mix	ROCK2 inh
CCOC(=O)C1=C(C)NC(=O)C1CC(=O)Nc1ccccc1 (configuration not stated)	0	-	-	0
O=C(Nc1ccc(CN2CCOCC2)cc1)c1cc2ccccc2o1	0	0	0	0
C=CCn1c(Cc2csc(N)n2)nnc1SCc1ccc(C(=O)OC)cc1	0	0	0	0
N#CCSc1nc2c(cc1C#N)CCCCCC2	0	-	-	0
COc1ccccc1-c1cc(C(F)(F)F)nc(N2CCOCC2)n1	0	22.2	0	-
O=C(NCC(c1cccnc1)N1CCN(c2ccc(F)cc2)CC1)OCc1ccccc1 (configuration not stated)	0	0	0	-
CC1CN(C(=O)c2cccs2)CCN1C(=O)c1cccs1 (configuration not stated)	0	0	0	0
CNC(=O)CN(C1CCCCC1)S(=O)(=O)c1ccc(OC)c(Cl)c1	0	0	47.8	0
CC1CCN(c2nc(-c3ccccc3)cc(C(F)(F)F)n2)CC1	0	0	0	-
O=C(CSc1n[nH]c(-c2ccncc2)n1)c1ccccc1	43	0	0	105
CCCCn1c(=O)n(C)c(=O)c2c(C(F)(F)F)cc(-c3ccncc3)nc21	0	0	44.1	0
Cc1cc(Nc2ccc(C)c(Br)c2)n2nc(C)nc2n1	0	0	0	0
O=C(O)c1cccc(NS(=O)(=O)c2ccc(Cl)c(C(=O)O)c2)c1	0	0	22	0
CCOC(=O)C1CCN(CCC(=O)Nc2cccc(Cl)c2)CC1	0	0	35	0
CCCCNC(=O)CN1C(=O)C(CC)Oc2ccc(Cl)cc21 (configuration not stated)	0	0	20.5	0
Cc1c(C)n(C)c2ccc(C(=O)NCc3cccs3)cc12	0	0	0	32.4
O=C(NCCN1CCOCC1)c1cc2ccccc2o1	0	0	34	-
CC(=O)c1ccc(Cc2cnc(N)s2)cc1	0	0	21.2	0
Cc1csc2ncc(C(=O)NCc3ccccn3)c(=O)n12	0	0	0	0
Cc1ccc2[nH]c3c(NCc4ccco4)ncnc3c2c1	0	0	0	0
COc1ccccc1-c1cc(C(F)(F)F)nc(N2CCN(c3ccccc3)CC2)n1	0	0	0	-
NC(=O)C1CCN(CC(=O)N2c3ccccc3CCc3ccccc32)CC1	0	0	30	0
CN(C(=O)c1cccc(N2C(=O)C3CC=CCC3C2=O)c1)C1CCCCC1 (configuration not stated)	0	0	0	21
Cc1ccc2c(c1)c1c3n2CCN(C(=O)CN2CCN(C)CC2)C3CCC1 (configuration not stated)	0	0	0	0
Cc1cc(C)n(-c2nc3c(c(=O)[nH]c(=O)n3C)n2CC(O)COc2ccccc2C)n1 (configuration not stated)	0	0	0	0
SMILES	PKA kinase inh	FXIa inh mix	FXIIa inh mix	ROCK2 inh
O=C(COc1ccc(Cl)cc1Cl)Nc1ccc2nc3n(c(=O)c2c1)CCCC3	0	0	0	0
COc1ccc(S(=O)(=O)N2CCCN(S(=O)(=O)c3ccc(OC)cc3C)CC2)c(C)c1	0	0	0	0
CCCn1c(NC(=O)c2cccc(S(=O)(=O)N3CCCC3)c2)nc2ccccc21	0	0	0	32.0
O=C(NCc1ccccn1)C1CCN(S(=O)(=O)N2CCCC2)CC1	0	26.6	0	-
O=C(NCC(c1cccnc1)N1CCN(c2ccc(F)cc2)CC1)c1cccc(Cl)c1 (configuration not stated)	0	0	62	0
Nc1ccc2cn[nH]c2c1	0	0	0	23
Cc1noc(C)c1C(=O)OCC(=O)NCCC1=CCCCC1	0	0	0	0
CC(=O)Nc1ccc(N/C=C/C(=O)C(C)(C)C)cc1	0	21	0	0
Cc1csc(CCc2nc(C)cs2)n1	0	0	22.1	0
O=C(O)CSCc1ccc(Cl)cc1	0	0	65	0
O=C(CSc1ncnc2c1nnn2Cc1ccccc1F)N1CCN(c2ccccc2)CC1	0	0	0	-
C=C(C)c1cccc(C(C)(C)NC(=O)N2CC(C)OC(C)C2)c1 (configuration not stated)	0	0	22	0
CCOc1cc2c(cc1OCC)C(c1cc(OC)c(O)c(OC)c1)NCC2 (configuration not stated)	0	0	23.8	0
CC1(C)NC(=O)N(c2ccccc2Cl)C1(C)NO (configuration not stated)	0	0	0	0
